# CHRM1 agonist – activates human CHRM1 receptor; P11229; actives 0.33% (n = 360,000); CHO-K1 hM1, Fluo-8 calcium fluorescence, agonist mode; 0% DMSO, 100% acetylcholine EC100; activation, % at 3 µM; AID 588814;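 active = activation above the run's mean compound activation plus 3 SD, cut at about 16% in these data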;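 note: peak over basal fluorescence ratio within a 140 s kinetic read after compound addition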
# Target sequence (P11229 whole entry, looked up): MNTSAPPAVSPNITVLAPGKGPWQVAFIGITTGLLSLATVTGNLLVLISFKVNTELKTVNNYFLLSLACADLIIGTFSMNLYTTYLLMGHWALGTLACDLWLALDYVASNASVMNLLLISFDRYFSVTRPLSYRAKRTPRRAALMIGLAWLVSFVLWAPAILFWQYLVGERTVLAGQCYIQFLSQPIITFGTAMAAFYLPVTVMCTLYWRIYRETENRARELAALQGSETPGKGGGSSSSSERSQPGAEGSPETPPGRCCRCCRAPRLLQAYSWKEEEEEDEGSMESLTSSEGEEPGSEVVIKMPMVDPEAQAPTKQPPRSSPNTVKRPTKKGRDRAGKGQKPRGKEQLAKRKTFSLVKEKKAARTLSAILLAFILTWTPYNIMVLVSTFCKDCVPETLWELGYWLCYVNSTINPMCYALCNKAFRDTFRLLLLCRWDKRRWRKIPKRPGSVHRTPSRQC
# M1 ag parental – M1 agonist counterscreen hit in parental CHO-K1 cells; Fluo-8 calcium fluorescence; scaled to maximal ATP response, vehicle zero; activation, % at 3 µM; actives 0.48% (n = 360,000); in the data active = activation above about 15%;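 note: untransfected CHO-K1 host cells lacking M1 receptor as counterscreen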
# M1 PAM – potentiates human M1 receptor response to acetylcholine | activation, % at 3 µM | actives 0.088% (n = 360,000) | P11229 | AID 588819 | CHO-K1 hM1, Fluo-8 calcium fluorescence, ACh EC20; 0% = ACh EC20, 100% = maximal ACh; in the data active = activation above about 19%, passing the limit was not always enough
# M1 antag – antagonists of human M1 muscarinic receptor. P11229. CHO-K1 hM1, Fluo-8 calcium fluorescence, ACh EC80 antagonist. inhibition, % at 3 µM. actives 1.3% (n = 360,000);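 active = percent inhibition above its own plate's cutoff, namely the mean of that plate's compound wells plus 3 SD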;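 note: peak over basal fluorescence ratio during 140 s after agonist addition; 0% = ACh EC80 plus DMSO and 100% = DMSO alone without agonist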
# CHO-K1 Ca PAM – nonselective activator or artifact in parental CHO-K1 calcium assay; ATP EC20, Fluo-8 calcium fluorescence; 0% at ATP EC20, 100% at ATP max; activation, % at 3 µM; actives 0.02% (n = 360,000); AID 602247;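 active = activation above the run cutoff, the mean activation of all test compounds plus 3 SD, cut at about 40% in these data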;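 note: peak over basal fluorescence ratio in a 140 s read after ATP addition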
# CHO-K1 Ca antag – nonselective inhibitor or artifact in parental CHO-K1 cells | actives 0.6% (n = 360,000) | ATP-induced calcium, Fluo-8 fluorescence | AID 602250 | inhibition, % at 3 µM;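 active = inhibition above a per-plate cutoff, the plate's mean sample inhibition plus 3 SD, cut at about 24% in these data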;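 note: 0% = DMSO plus EC80 ATP and 100% = DMSO alone without ATP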
# Numbers without * were called inactive; . = not tested or not shown. An excerpt weighted towards active compounds, which were near 2.3% of everything screened.
SMILES,CHRM1 agonist,M1 ag parental,M1 PAM,M1 antag,CHO-K1 Ca PAM,CHO-K1 Ca antag
CCOC(=O)C1=CCN(S(=O)(=O)c2ccccc2Cl)C1c1cccc(C)c1 (centres undefined),-11,0,-12,18,-6,18
CC(=O)N1CCc2cc(S(=O)(=O)NCCC(=O)NCCc3ccc(Cl)cc3)ccc21,0,16*,-5,7,1,-2
Nc1ccccc1SCCS(=O)(=O)c1ccc(Cl)cc1,0,0,11,-2,-3,-2
CN(C)S(=O)(=O)c1cccc(NC(=O)c2ccc(S(=O)(=O)N3CCCCC3)cc2)c1,-5,4,-27,27*,-6,5
CCOc1ccc(S(=O)(=O)Nc2cccc(C(=O)NCC3CCCO3)c2)cc1 (centres undefined),5,6,9,-12,-3,-5
Cn1c(CCN2CCCCC2)nc2cc(NC(=O)NC3CCCCC3)ccc21,-5,0,-10,12,18,-21
CCCOc1ccc(Cn2cnc3ccccc32)cc1,-3,3,0,1,4,25*
CC(C)NC(=O)c1ccc2c(=O)n(C3CCCC3)c(=S)[nH]c2c1,-4,0,9,-7,3,4
O=C1NC[C@H](CCCCN2C[C@@H](Cc3ccccc3)N(CC3CCCCC3)C(=O)C2=O)N(CCC2CCCCC2)C1=O,.,26*,.,.,6,-16
COc1ccc(N(C)S(=O)(=O)c2cccc(C(=O)NCC(c3cccs3)N(C)C)c2)cc1 (centres undefined),-7,1,-26,52*,-1,13
CCCN1C2CCCC1CC(NC(=S)Nc1ccc(OC)cc1)C2 (centres undefined),-6,1,3,-4,24,-17
O=C(O)C1CCN(S(=O)(=O)/C=C/c2ccccc2)CC1,-4,0,-3,0,15,-11
Cc1sc2ncnc(NCC(c3ccco3)N(C)C)c2c1C (centres undefined),-4,0,-18,38*,-7,14
O=C(Oc1cc(=O)n2ccccc2n1)c1ccccc1,-2,1,6,-5,16,-3
CCN(Cc1ccccc1)C(=O)c1nn(-c2ccc(OC)cc2)c(=O)c2c1c1ccccc1n2C,-7,7,-19,23*,-7,15
Cc1ccccc1CN1C(=O)/C(=C\c2ccc(C(=O)NCCN3CCOCC3)cc2)Sc2ccccc21,-1,2,4,-1,6,-4
COc1cccc(C(=O)c2c(-c3ccccc3)ncc3cc(OC)c(OC)cc23)c1,-6,1,-4,5,-5,7
NS(=O)(=O)c1cccc(C(=O)N2CCCc3ccccc32)c1,-2,1,-6,15,-12,16
COCCN(CCOC)CC(O)COC(c1ccccc1)c1ccccc1 (centres undefined),-16,1,-2,-12,22,1
Cc1cc(C)n(-c2ccccc2C#N)n1,4,5,-1,4,-16,25*
CC1CCN(c2nc3ccccc3n2CC(=O)c2ccccc2)CC1,-5,0,-23,67*,3,1
CCc1nc(SCC(=O)Nc2cc(OC)ccc2OC)c2c(C)c(C)sc2n1,-7,0,-11,33*,-11,-16
Cc1ccc(NS(=O)(=O)c2ccc(-n3cccn3)cc2)cc1C,-1,8,-17,28*,6,-11
O=C(COC(=O)c1ccc(NS(=O)(=O)c2ccc3c(c2)OCCO3)cc1)NC1CCS(=O)(=O)C1 (centres undefined),-9,-1,3,-6,-12,25*
OCC1(Cc2cccc(C(F)(F)F)c2)CCN(Cc2cc(F)cc(F)c2)CC1,-6,2,0,-1,6,-9
SMILES,CHRM1 agonist,M1 ag parental,M1 PAM,M1 antag,CHO-K1 Ca PAM,CHO-K1 Ca antag
COc1ccccc1C(CNC(=O)C1COc2ccccc2O1)N1CCCC1 (centres undefined),-6,2,-24,77*,7,-24
c1ccc(COc2ccc(OCCCNC3CCCC3)cc2)cc1,3,6,-23,29*,18,1
CCOC(=O)C1CCN(C(=O)C2COc3ccccc3O2)CC1 (centres undefined),-2,0,3,-4,8,-12
CCNC(=O)N(C)c1c(CC)nc2ccc(C(=O)Nc3cccc(OCC(=O)N(C)C)c3)cn12,-1,0,-13,32*,-18,14
COCc1c(C(=O)NCCc2ccc(OC(F)F)cc2)oc2ccccc12,-5,3,-3,-1,1,-13
CNc1nc(NCc2ccccc2)c2sccc2n1,2,6,-4,8,-9,-5
CNC(C)C(=O)NC(C(=O)N1CCCC1C(=O)Nc1ccc2ncccc2c1)C(C)C (centres undefined),2,0,32*,-17,12,-9
Cc1ccc(NC(=O)c2cc([N+](=O)[O-])ccc2N2CCOCC2)cc1S(=O)(=O)N(C)C,-5,3,-23,52*,13,-13
COc1cccc2c(=O)n(CC(=O)Nc3ccccc3)ccc12,-3,-1,2,0,14,10
N#CC(C#N)=C(Nc1ccc(F)cc1)SCc1cccc(Br)c1,3,10,-10,24,16,26*
COc1ccc2ccccc2c1-c1sc(Nc2ccccc2)n[n+]1-c1ccc(F)cc1,7,16*,-20,28,-3,-9
COc1ccc(C(c2c(C)n(C)n(-c3ccccc3)c2=O)c2c(C)n(C)n(-c3ccccc3)c2=O)cc1OC,-3,0,7,-8,0,-3
Cc1ccc(C(=O)NC(=S)NNC(=O)c2ccc([N+](=O)[O-])cc2)cc1,2,0,9,5,16,-9
CSc1ccccc1CNc1nc(NCC2CC2)nc2ccsc12,2,9,-21,39*,-10,17
COc1ccc(CCC(=O)OCC(=O)Nc2sccc2C(N)=O)cc1OC,2,15,-12,24,-15,26*
Cc1cc(C)nc(SSc2nc(C)cc(C)n2)n1,7,3,16,-24,4,-3
Cc1cc2nc(C)c(=O)n(C)c2cc1C,-6,0,10,-13,2,-1
COc1ccc(NC(=O)CN2CCN(C3c4ccccc4-c4ccccc43)CC2)c(OC)c1,-1,0,2,-5,52*,-44
Cc1ccccc1-c1nc(NC(C)C)nc2ccsc12,-9,0,-10,2,11,-3
O=C(O)c1ccc2c(c1)C(=O)N(c1cccc(-c3nc4ccccc4s3)c1)C2=O,-4,0,2,-6,-6,24*

# Screening results (PubChem BioAssay)
